# Bioassay records: PubChem BioAssay, National Center for Advancing Translational Sciences (NCATS)
# The list is not random: actives were taken first. Their share in the collection is about 0.95%.
# TexasRed autofl = qHTS Assay for Spectroscopic Profiling in Texas Red Spectral Region; Compound fluorescence, Texas Red channel, 547/618 nm; active compounds read high; max dye-equivalent concentration, M; hit rate 0.06% among 59,000; in the data active = max dye-equivalent concentration above about 10 nM; inconclusive = between about 1.1 nM and that limit
#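 Compound fluorescence was read after 15 min at room temperature in 100 mM Tris, pH 8.0, using 547 nm excitation and 618 nm emission across a concentration series. It was expressed as Texas Red dye-equivalent concentration from an on-plate standard curve.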
# Rhodamine fluor = qHTS Assay for Spectroscopic Profiling in Rhodamine Spectral Region | max dye-equivalent concentration, M | hit rate 0.05% among 59,000 | Rhodamine-region fluorescence, 547/598 nm, Tris buffer; active compounds read high | AID 594, 2007; in the data active = max dye-equivalent concentration above about 11 nM; inconclusive = between about 1.1 nM and that limit
#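 Compound fluorescence in 100 mM Tris, pH 8.0, read after 15 min at room temperature with 547 nm excitation and 598 nm emission. Output is dye-equivalent concentration from an on-plate rhodamine standard series.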
# A488 fluor = qHTS Assay for Spectroscopic Profiling in A488 Spectral Region; compound autofluorescence, A488 spectral region, dye equivalency; Compound Type: qHTS ECL - MLSMR; max dye equivalency, M; hit rate 0.1% among 59,000; AID 591, 2007
#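 Spectroscopic profiling in the A488 region: compounds in pH 8.0 Tris (100 mM), 15 min RT, CCD imaging with 480 nm excitation and 540 nm emission; responses normalized against A488 dye standards.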
# Fluorescein autfl = qHTS Assay for Spectroscopic Profiling in Fluorescein Spectral Region; Compound autofluorescence, 480/540 nm, fluorescein-equivalent; active compounds read high; max fluorescein-equivalent concentration, M; hit rate 0.91% among 59,000; AID 593, 2007; in the data active = max fluorescein-equivalent concentration above about 10 nM; inconclusive = between about 1.1 nM and that limit
#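 Library compounds, added at multiple concentrations to pH 8.0 Tris buffer (100 mM), incubate 15 min at room temperature before CCD imaging at 480 nm excitation and 540 nm emission.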
# Resorufin autofl = qHTS Assay for Spectroscopic Profiling in Resorufin Spectral Region | Compound fluorescence, resorufin region 547/598 nm, buffer; active compounds read high | hit rate 0.04% among 59,000 | max dye-equivalent concentration, M | AID 588, 2007
#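 Compounds in 100 mM Tris, pH 8.0, incubated 15 min at room temperature, then fluorescence read at 547 nm excitation/598 nm emission. Signal converted to dye-equivalent concentration via an on-plate six-point resorufin standard curve, per compound concentration.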
# A647 fluor = qHTS Assay for Spectroscopic Profiling in A647 Spectral Region. Compound fluorescence, A647 channel (570/671 nm), Tris buffer. max dye-equivalent concentration, M. 59,000 tested, under 10 active;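 also: values scaled relative to a standard on each plate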
#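 Each compound's intrinsic fluorescence at 570 nm excitation and 671 nm emission is measured across its concentration series in 100 mM Tris, pH 8.0, after 15 min at room temperature, and reported relative to an A647 curve.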
# Numbers without * were called inactive; i = inactive; ? = inconclusive; ! = not confirmed by another sample. Unless noted, no rule for the calls is given here.
SMILES,TexasRed autofl,Rhodamine fluor,A488 fluor,Fluorescein autfl,Resorufin autofl,A647 fluor
NS(=O)(=O)c1ccc(N=Nc2nc3[nH]cnc(=S)c3[nH]2)cc1,i,i,i,i,i,1e-09
Cc1nccn1-c1c2c(c(C#N)c3nc4ccccc4n13)CCCC2,?,i,i,1.4e-08M*,i,2.1e-08
COc1cc(OC)c(/C=C2/C(=O)Nc3ccccc32)c(OC)c1,i,i,i,?,i,2.4e-08
Cc1ccc2[nH]c3c(c2c1)CN(C(=O)CN1CC(C)OC(C)C1)CC3 (stereo unspecified),i,i,i,1.1e-08M*,i,8.9e-08
C=CCN1C(=O)C2(c3ccccc31)C1CCCC=C1C(C#N)=C(N)C2(C#N)C#N (stereo unspecified),i,i,i,i,i,1.5e-08
CCN1C(=O)c2cccc3c(NC(=O)c4ccc5c(c4)OCCO5)ccc1c23,i,i,?,5.5e-08M*,i,2.6e-09
N[C@@H]1[C@@H]2[C@@H]3C[C@H]4N(CC[C@@]14C(=O)C(=O)O)CC3=CCO[C@@H]2CC(=O)O,i,i,i,1e-08M*,i,2.2e-09
Oc1ccc([C@@H]2CNCc3sccc32)cc1O,i,i,i,?,i,3.7e-08
Cc1cc(C)n(-c2nc3c(c(=O)[nH]c(=O)n3C)n2Cc2ccccc2)n1,i,i,i,?,i,1e-09
O=c1c(-c2cccs2)nc2cnc(Nc3ccccc3)nc2n1C[C@H]1CCCO1,i,i,?,4.2e-08M*,i,3.5e-08
O=C1OC(=O)[C@@H]2[C@@H]1[C@@H]1CC[C@H]2O1,i,i,i,?,i,1e-09
O=c1nccc(NCc2ccco2)[nH]1,?,i,i,?,i,6.4e-09
CN1CCN(c2ncc3nc(-c4ccccc4)c(=O)n(C)c3n2)CC1,i,i,i,?,i,2e-08
c1ccc(-c2ccc(N3CCCC4(CCNCC4)C3)cc2)cc1,i,i,i,?,i,2e-08
O=C1OC2(c3ccc(O)cc3Oc3cc(O)ccc32)c2c1c(-c1ccccc1)c(-c1ccccc1)c(-c1ccccc1)c2-c1ccccc1,i,?,2.3e-08M*,4.8e-07M*,?,1e-09
NC(N)=N[C@H](CCC(=O)O)C(=O)O,i,i,i,?,i,5.7e-08
CC(=O)C1=C(C)N=c2s/c(=C/c3ccc4c(c3)OCO4)c(=O)n2C1c1ccc(N(C)C)cc1 (stereo unspecified),i,i,i,i,i,2.5e-09
C=C(CO)[C@H]1Cc2c(ccc3c(=O)c4c(oc23)COc2cc(OC)c(OC)cc2-4)O1,i,i,i,?,i,1.8e-08
O=C(COC(=O)CCc1c[nH]c(=O)[nH]1)Nc1ccccc1,i,i,i,1.8e-08M*,i,1e-09
C=C1CC[C@@H](O)C/C1=C/C=C1\CCC[C@]2(C)[C@@H]1CC[C@H]2[C@@H](C)/C=C\[C@@H](C)C(C)C,i,i,i,i,i,1e-09
COc1ccc(N=c2oc3cc(O)ccc3cc2C(=O)NCC2CCCO2)c(OC)c1 (stereo unspecified),i,i,i,1.4e-08M*,i,2.6e-08
O=C1CC(/C=C/c2ccco2)=Nc2ccccc2N1,?,i,?,3.6e-08M*,i,2.2e-08
O=C1c2ccccc2C(=O)N1C[C@]1(C(=O)O)NCCS1(=O)=O,i,i,i,i,i,1e-09
Fc1ccc(Br)cc1C1C=C(c2ccc(Br)s2)Nc2ncnn21 (stereo unspecified),i,i,i,?,i,3.4e-09
Cc1cc(C)c(/C=C2/C(=O)Nc3ccccc32)[nH]1,i,?,i,2.3e-08M*,i,6.6e-08
SMILES,TexasRed autofl,Rhodamine fluor,A488 fluor,Fluorescein autfl,Resorufin autofl,A647 fluor
COc1cc2c(cc1OC)C(CCN)=NCC2,i,i,i,i,i,1e-08
Cc1cccn2c(=O)c3cc(C#N)c(=NC(=O)c4ccncc4)n(CCCOC(C)C)c3nc12,?,i,i,1.7e-08M*,i,3e-09
COc1cc(/C=C(\C#N)C(=O)c2ccc(O)c(O)c2)cc(I)c1O,i,i,i,1.3e-08M*,i,1e-09
CC(=O)NCCN=C(C)c1sc2ccccc2c1O,?,i,i,?,i,3.7e-08
COc1ccc(/C=C\C(=O)Nc2ccccc2C(=O)O)cc1OC,i,i,i,?,i,1.7e-09
COc1cc(C2C3=C(CC(C)(C)CC3=O)Nc3c2c(=O)[nH]c(=O)n3Cc2ccccc2)ccc1O (stereo unspecified),i,i,i,?,i,1e-09
O=C(c1ccco1)[C@@H]1[C@@H]2C(=O)N(c3ccc(Br)cc3)C(=O)[C@@H]2C2c3ccccc3C=CN21 (stereo partly specified),?,i,i,?,i,4.2e-09
Clc1ccc(CN2CCCN(Cc3ccc(Cl)cc3)C2c2cc3ccccc3c3ccccc23)cc1,i,i,i,1.2e-08M*,i,3.5e-09
COC(=O)c1ccc2c(c1)SC1=C(CCCC1=O)N2,2.1e-08M*,2e-08M*,?,5.3e-08M*,1.9e-08M*,6.8e-08
CN(C)c1ccc(/C=C/c2cc[n+]([O-])cc2)cc1,?,i,1.5e-08M*,2.9e-07M*,i,5e-09
CC1=CC(C#N)(C#N)C(C#N)(C#N)C(c2ccccc2)N1 (stereo unspecified),3.4e-08M*,2.8e-08M*,?,9.2e-08M*,2e-08M*,1.7e-09
CN1CCc2c(sc3c2C(=O)NC(c2ccccn2)N3)C1 (stereo unspecified),1.2e-08M*,?,?,5.6e-08M*,?,4.8e-08
CC(c1ccccc1)C1C(C#N)=C(N)SC(N)=C1C#N (stereo unspecified),i,i,i,i,i,1e-09
CC(=O)N1C(=O)N(C(C)=O)C2C1N(C(C)=O)C(=O)N2C(C)=O (stereo unspecified),i,i,i,i,i,1e-09
O=C1N=C(O)CN1/N=C\c1ccc(-c2ccc([N+](=O)[O-])cc2)o1,?,i,?,4.2e-08M*!,i,1e-09
CC(=Nc1ccc(O)cc1)c1sc2ccccc2c1O,?,i,?,1e-07M*,i,4.7e-09
CCCC(=O)Nc1ccc(NC(=O)c2ccccc2Cl)nc1,i,i,i,1.1e-08M*,i,1e-09
FC(F)(F)c1ccccc1-c1nc(NC2CC2)c2ccccc2n1,i,i,i,i,i,1e-09
